According to PubChem BioAssay:
Calls of active or inactive are those of the source. Unless noted, no rule for the calls is given here.

How the values were obtained:
[1] = tested on: XIP peptide (Xip251-270) binding; experiment: XIP fragment 251-270 binding compounds – biochemical, small-molecule microarray, fluorescence 635/667 nm, 0.1 µg/mL protein, primary screen (AID 1182); conditions: fluorescent protein binding, 635 nm, higher = more signal, called active from +8 up or from −8 down
XIP peptide (Xip251-270) = experiment: compounds binding XIP fragment 251-270 – biochemical, small-molecule microarray, fluorescence 635/667 nm, 0.5 µg/mL protein, primary screen (AID 1183); conditions: fluorescence 635 nm, higher = more signal
[2] = blood-stage malaria parasite viability loss – strain 3D7, DAPI fluorescence, 100 nL, primary screen (AID 1184);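 also: parasites grown inside human red blood cells in medium with human serum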; conditions: P. falciparum 3D7 growth, 3 d, higher = more signal
[3] = target: Homeobox protein Hox-A13 (Mus musculus) (UniProt Q62424); experiment: disruptors of Hoxa13 oligonucleotide interaction – biochemical, fluorescence polarization, labeled oligonucleotide, primary screen (AID 1185); conditions: Hoxa13:DNA binding, 15 min, higher = more signal, called active from +8 up or from −8 down
Sequence of Homeobox protein Hox-A13 (Mus musculus) (Q62424 whole entry, looked up): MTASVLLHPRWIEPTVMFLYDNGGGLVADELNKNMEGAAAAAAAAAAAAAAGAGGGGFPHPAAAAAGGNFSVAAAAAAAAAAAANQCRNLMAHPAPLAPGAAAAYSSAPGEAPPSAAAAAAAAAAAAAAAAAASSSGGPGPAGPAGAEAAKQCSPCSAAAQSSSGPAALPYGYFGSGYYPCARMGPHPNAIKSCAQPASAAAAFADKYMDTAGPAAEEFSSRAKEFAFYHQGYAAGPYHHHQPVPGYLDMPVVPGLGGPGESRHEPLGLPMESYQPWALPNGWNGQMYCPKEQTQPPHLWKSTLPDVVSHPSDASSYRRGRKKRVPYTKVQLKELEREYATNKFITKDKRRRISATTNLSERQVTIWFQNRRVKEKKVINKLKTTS

[4] = blockers of DNA damage checkpoint Chk1 activation – imaging, HeLa, hydroxyurea, phospho-Chk1 antibody, percent positive cells, primary screen (AID 1186); conditions: hydroxyurea-induced phospho-Chk1 immunofluorescence imaging, higher = more signal
[5] = blockers of DNA damage checkpoint Chk1 activation – imaging, HeLa, hydroxyurea, phospho-Chk1 nuclear intensity, primary screen (AID 1187); conditions: hydroxyurea-induced phospho-Chk1 immunofluorescence imaging, higher = more signal

Structure (SMILES) | composite z-score [1] | composite z-score (XIP peptide (Xip251-270)) | z-score [2] | z-score [3] | z-score [4] | z-score [5]
COc1ccc([Si](C)(C)[C@@H]2[C@@H](CC(=O)N(CCO)Cc3ccccc3)O[C@]3(C(=O)N(Cc4ccc(N5C(=O)c6cccc7cccc5c67)cc4)c4ccccc43)[C@H]2C)cc1 | 1.28 (inactive) | 0.577 | -1.17 | -1.19 (inactive) | 0.398 (inactive) | -0.601 (inactive)
CC(C)(C)OC(=O)CC[C@]1(C(=O)NCC(O)CO)N=C(c2ccc(OCCCO)cc2)O[C@H]1c1ccccc1N=[N+]=[N-] (some centres undefined) | 3.52 (inactive) | 0.811 | -1.45 | -4.51 (inactive) | 0.0505 (inactive) | 0.259 (inactive)
COCCOC(=O)N1C(=O)[C@@]2(c3cc(C#CCCO)ccc31)[C@H](c1ccccc1OCCO)N1[C@H](c3ccccc3)[C@H](c3ccccc3)OC(=O)[C@H]1[C@@H]2C(N)=O | 0.316 (inactive) | 0.732 | -2.22 | -3.69 (inactive) | -0.271 (inactive) | -0.0408 (inactive)
C=CC[C@]1(C(=O)NCC(O)CO)COC(c2ccc(OCCCO)cc2)=N1 (some centres undefined) | -0.933 (inactive) | -1.45 | 0.343 | -4.55 (inactive) | 0.0293 (inactive) | -0.553 (inactive)
CC(C)(C)OC(=O)CC[C@@]1(C(=O)NCCN2CCOCC2)N=C(c2ccc(OCCCO)cc2)O[C@@H]1c1ccccc1CN=[N+]=[N-] | 0.158 (inactive) | 0.729 | -0.41 | -4.93 (inactive) | -0.0412 (inactive) | -0.301 (inactive)
C=C(C)[C@@H]1CC=C(C(O)C2C=CC3C(=O)N(C)C(=O)C3N2Nc2ccc([N+](=O)[O-])cc2[N+](=O)[O-])CC1 (some centres undefined) | -0.0868 (inactive) | 0.641 | 0.481 | -4.28 (inactive) | 0.385 (inactive) | 0.279 (inactive)
CC(C)(C)N1CC=CC23O[C@@H]4/C=C\CCCOC(=O)C4[C@H]2C(=O)N(CCCO)[C@@H]3C1=O (some centres undefined) | -0.12 (inactive) | -0.774 | 0.426 | -5.57 (inactive) | -0.0351 (inactive) | 0.0939 (inactive)
C=CCN1Cc2ccccc2[C@H]2OC(c3ccc(OCCCO)cc3)=N[C@@]2(CCS(=O)(=O)c2ccccc2)C1=O | 1.61 (inactive) | 0.767 | -2.18 | -3.88 (inactive) | -0.163 (inactive) | -0.237 (inactive)
CC(C)C(CO)N1C(=O)[C@@H]2C3C(=O)OCCC/C=C\[C@H]3OC23C=CCN(Cc2ccccc2)C(=O)[C@@H]13 (some centres undefined) | 1.22 (inactive) | -0.209 | 0.359 | -5.12 (inactive) | -0.932 (inactive) | -0.842 (inactive)
COC(=O)[C@@]1(Cc2ccc(OC)cc2)[C@H]2c3cc(C(=O)N4CCCC4)n(Cc4ccc(Cl)c(C(F)(F)F)c4)c3C[C@H]2CN1C(=O)c1ccccc1 | 0.151 (inactive) | 0.45 | -1.37 | 0.806 (inactive) | -0.842 (inactive) | -0.559 (inactive)
Cc1ccc(S[C@]2(C(=O)NCC(F)(F)F)CC(=O)N(Cc3ccccc3C(F)(F)F)[C@@H]2c2ccc(CO)cc2)cc1 | 0.859 (inactive) | 0.843 | 0.186 | -1.74 (inactive) | 0.145 (inactive) | 0.518 (inactive)
CCCNC(=O)[C@@]1(Sc2ccc(C)cc2)CC(=O)N(Cc2ccccc2Cl)[C@@H]1c1ccc(CO)cc1I | 0.263 (inactive) | 0.157 | -0.0495 | -2.99 (inactive) | 0.242 (inactive) | 0.677 (inactive)
N#Cc1ccc(NN2C(C(O)C3CC=CCC3)C=CC3C(=O)N(c4ccccc4)C(=O)C32)cc1 (centres undefined) | 0.0603 (inactive) | 0.678 | 0.134 | -2.69 (inactive) | 0.123 (inactive) | 0.22 (inactive)
CN(C)CCCNC(=O)[C@@]1(Cc2ccccc2I)c2ccccc2C(=O)N(C2CCCCC2)[C@H]1c1ccc(CO)cc1 | 0.645 (inactive) | 0.611 | -1.61 | 0.846 (inactive) | -0.332 (inactive) | -0.621 (inactive)
[N-]=[N+]=Nc1ccccc1[C@@H]1OC(c2ccc(OCCCO)cc2)=N[C@]1(Cc1ccccc1)C(=O)NCCN1CCOCC1 | 0.764 (inactive) | 0.441 | -2.65 | -3.81 (inactive) | -0.437 (inactive) | -0.456 (inactive)
O=C1O[C@H](c2ccccc2)[C@H](c2ccccc2)N2[C@H]1[C@@H](C(=O)N1CCN(c3ncccn3)CC1)[C@]1(C(=O)Nc3ccc(C#CCCO)cc31)[C@H]2c1ccc(O)cc1 | -0.224 (inactive) | 0.726 | -0.707 | -2.81 (inactive) | -0.114 (inactive) | -0.212 (inactive)
COc1ccc([Si](C)(C)[C@H]2[C@H](CC(=O)N3Cc4ccccc4C[C@H]3CO)O[C@@]3(C(=O)N(C)c4c(Br)cc(C)cc43)[C@@H]2C)cc1 | 0.0621 (inactive) | 0.445 | -2.61 | -4.14 (inactive) | 0.18 (inactive) | -0.569 (inactive)

Structure (SMILES) | composite z-score [1] | composite z-score (XIP peptide (Xip251-270)) | z-score [2] | z-score [3] | z-score [4] | z-score [5]
O=C1[C@@H]2[C@@H](CC(COc3ccccc3)=C([C@H](O)CCc3ccccc3)[C@@H]2CO)C(=O)N1Cc1ccccc1 | -0.268 (inactive) | 0.73 | -0.0811 | -6.92 (inactive) | -0.556 (inactive) | -0.945 (inactive)
CN(C)CCCNC(=O)[C@@]1(C)c2ccccc2C(=O)N(Cc2ccc(OC(F)(F)F)cc2)[C@H]1c1ccc(CO)cc1 | 0.784 (inactive) | 0.778 | -1.94 | -1.98 (inactive) | 0.395 (inactive) | 0.0436 (inactive)
CC(C)c1nc2cc(Br)ccc2c(=O)o1 | 0.697 (inactive) | 0.355 | -0.795 | -0.27 (inactive) | -0.0165 (inactive) | 0.0785 (inactive)
Cc1ccc(C(C)CC(O)C2C=CC3C(=O)N(C)C(=O)C3N2Nc2ccccc2)o1 (centres undefined) | 0.476 (inactive) | 0.383 | 0.385 | -4.68 (inactive) | 0.163 (inactive) | -0.0486 (inactive)
C=C(C)[C@@H]1CC=C(C(O)C2C=CC3C(=O)N(c4ccccc4)C(=O)C3N2Nc2ccc([N+](=O)[O-])cc2)CC1 (some centres undefined) | 0.26 (inactive) | -0.0122 | -1.26 | -1.49 (inactive) | 0.248 (inactive) | 0.0235 (inactive)
COc1ccc(C(O)C2C=CC3C(=O)N(C)C(=O)C3N2N(c2ccccc2)c2ccccc2)cc1 (centres undefined) | 0.195 (inactive) | 0.512 | -0.459 | -6.57 (inactive) | 0.45 (inactive) | -0.508 (inactive)
CC(C)=CCCC=C(C)C(O)C1C=CC2C(=O)N(c3ccccc3)C(=O)C2N1Nc1ccc(C#N)cc1 (centres undefined) | 1.1 (inactive) | 0.621 | 0.221 | 0.884 (inactive) | -0.0269 (inactive) | -0.294 (inactive)
COC(=O)[C@@]1(Cc2ccc(F)cc2)[C@H]2c3cc(C(=O)N(C)C)n(CCc4ccc(O)c(O)c4)c3C[C@H]2CN1C(=O)c1ccccc1 | -0.574 (inactive) | 0.162 | 0.162 | -3.03 (inactive) | -0.361 (inactive) | 0.0787 (inactive)
CCCCCCc1nc(-c2ccc(-c3ccc(Cl)c(Cl)c3)o2)cc2c1[Si](C(C)C)(C(C)C)OC2 | 0.108 (inactive) | -0.0619 | -2.22 | -3.51 (inactive) | -0.6 (inactive) | -0.222 (inactive)
COCCOC(=O)N1C(=O)[C@@]2(c3cc(C#CCC(C(=O)OC)C(=O)OC)ccc31)[C@H](C(N)=O)[C@H]1C(=O)O[C@H](c3ccccc3)[C@H](c3ccccc3)N1[C@@H]2c1ccc(O)cc1 | 0.896 (inactive) | 0.77 | -2.1 | 0.218 (inactive) | -0.0553 (inactive) | 0.0543 (inactive)
CCCN1C(=O)[C@@]2(c3ccc([N+](=O)[O-])cc3)CC(=O)N(CC34CC5CC(CC(C5)C3)C4)[C@@H]2c2ccc(CO)cc21 | -0.349 (inactive) | 0.483 | 0.877 | -1.71 (inactive) | 0.177 (inactive) | -0.16 (inactive)
C=CCOC(=O)[C@@H]1[C@H]2C(=O)O[C@H](c3ccccc3)[C@H](c3ccccc3)N2[C@H](c2ccc(OCCOC(=O)[C@H]3C[C@H]4C(=O)N5CCC[C@H]5C(=O)N4[C@H]3c3cccc(OCCO)c3)cc2)[C@@]12C(=O)Nc1ccc(I)cc12 | 0.781 (inactive) | 0.875 | -0.441 | 0.634 (inactive) | -0.479 (inactive) | -0.434 (inactive)
C[C@@H]1ON(c2ccc(I)cc2)[C@H](c2cccc(NC(=O)OCC3c4ccccc4-c4ccccc43)c2)[C@H]1C(=O)N1C(=O)OC[C@H]1Cc1ccccc1 | -0.283 (inactive) | 0.771 | -1.27 | 2.16 (inactive) | 0.095 (inactive) | 0.0287 (inactive)
C=C(/C(=C/C[C@@H](OC(C)=O)c1cccc(OCCO)c1)c1cnc2ccccc2c1)C(C)C | -0.136 (inactive) | 0.725 | -2.95 | -5.04 (inactive) | 0.0066 (inactive) | 0.0865 (inactive)
COC(=O)[C@@]1(Cc2ccccc2)[C@H]2c3cc(C(=O)N(C)C)n(Cc4ccc(S(C)(=O)=O)cc4)c3C[C@H]2CN1C(=O)c1ccccc1 | 1.22 (inactive) | 0.721 | -1.5 | -5.44 (inactive) | 0.492 (inactive) | 0.38 (inactive)
O=C(NCc1ccc(F)cc1)[C@H]1C[C@H]2C(=O)N3CCC[C@H]3C(=O)N2[C@H]1c1ccc(O)cc1 | -0.0173 (inactive) | 0.702 | -1.21 | 1.55 (inactive) | -0.717 (inactive) | -0.415 (inactive)
CC(C)(C)N1CC=CC23O[C@@H]4/C=C\CCCOC(=O)C4[C@H]2C(=O)N(CCCCCO)[C@@H]3C1=O (some centres undefined) | 0.176 (inactive) | -1.03 | 1.91 | -4.34 (inactive) | 0.395 (inactive) | 0.144 (inactive)
